Experimental findings from PubChem BioAssay are described below.

Test [1] can be described thus: inhibitors of TNFa-induced NFkB p65 translocation, primary screen, imaging, HUVEC, MLSMR starter and 10KST1 sets (AID 438;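 active = inhibition above 20% together with a positive visual image hit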;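 note: compound added about 3h40 before a 20 min TNFalpha stimulation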;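 for inhibition: signal is the nuclear over cytoplasmic p65 intensity ratio per well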). Particulars: HUVEC TNFa-induced p65 nuclear translocation; cell count: measured here: nuclei count (cytotoxicity indicator), at 2.08 µM unless noted; inhibition: at 2 µM, stronger effect = higher value unless noted.
The nature of test [2]: reduction of polyQ htt aggregates in cells – imaging, exon1htt(103Q)mCFP cells, high-content imaging, primary screen (AID 483;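 active = visual image review flags a hit and inhibition of aggregation exceeds 20%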;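 note: compound exposure lasted 3 days before fixation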;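 for nuclei count: percent of the per-plate median nuclei count of sample wells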). Particulars: exon1htt(103Q)mCFP cell line, aggregate imaging, at 2 µM; inhibition of aggregation: stronger effect = higher value; nuclei count: measured here: cell count, toxicity.
Test [3] is described as follows: endothelial E-selectin expression blockers – imaging, HUVEC, immunofluorescence, MLSMR starter and 10KST1 sets, primary screen (AID 487;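 active = visually confirmed hit in the image check and inhibition above 20%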;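 for inhibition: signal is fraction of cell area covered by stained E-selectin grains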;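 for nuclei count: 100% = median nuclei count of all wells on the same plate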). Particulars: HUVEC TNFalpha-induced E-selectin immunofluorescence imaging, at 2 µM; inhibition: stronger effect = higher value; nuclei count: measured here: cell number, toxicity.
Test [4] deals with Voltage-gated potassium channel subunit beta-2 (Rattus norvegicus) (UniProt P62483). Put plainly: inhibitors of rat Kvbeta2 reductase activity – biochemical, NADPH fluorescence, primary screen (AID 622;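 active = fluorescence slope higher than the sample average by over 3 SD, cut at about -0.22 in these data, passing the limit was not always enough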;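 note: slope of raw intensity against log time taken from 70 to 1610 s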). Conditions: recombinant KvBeta, 4-cyanobenzaldehyde reduction, at 10 µM, stronger effect = higher value.
Chain of Voltage-gated potassium channel subunit beta-2 (Rattus norvegicus) (P62483 whole entry, looked up): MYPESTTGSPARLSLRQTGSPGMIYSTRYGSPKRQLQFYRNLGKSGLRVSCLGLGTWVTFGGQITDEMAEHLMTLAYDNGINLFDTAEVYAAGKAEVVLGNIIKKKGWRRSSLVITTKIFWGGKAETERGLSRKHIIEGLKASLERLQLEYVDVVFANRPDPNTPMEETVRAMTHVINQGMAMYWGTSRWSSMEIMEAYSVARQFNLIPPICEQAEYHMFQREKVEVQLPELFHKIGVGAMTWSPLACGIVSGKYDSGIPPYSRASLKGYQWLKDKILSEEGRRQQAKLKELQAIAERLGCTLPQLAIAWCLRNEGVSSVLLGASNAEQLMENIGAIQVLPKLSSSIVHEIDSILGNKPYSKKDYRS
For test [5] the target is unchanged. As to the kind of experiment: enhancers of rat Kvbeta2 NADPH turnover – biochemical, NADPH fluorescence, primary screen (AID 623;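 active = NADPH fluorescence slope more negative than the mean of all samples by about 3 SD, 99.7% confidence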;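 note: fluorescence intensity change per second fitted from 20 to 320 s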). Conditions: Recombinant KvBeta, NADPH fluorescence decrease slope, 10 min; at 10 µM; stronger effect = lower value.
In test [6] the target is Alpha-2C adrenergic receptor (Homo sapiens) (UniProt P18825). As to the kind of experiment: compounds altering alpha2C-coupled GIRK flux – cell-based, HEK293 alpha2C/GIRK1/2, thallium flux, primary screen (AID 624;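 active = fluorescence slope after compound addition differing from the mean of all screened samples at 99.7% confidence, in either direction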;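 note: slope of fluorescence ratio to pre-addition baseline per second over 15 to 24 s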). Conditions: thallium flux BTC fluorescence, at 10 µM, actives lie on both sides.
Chain of Alpha-2C adrenergic receptor (Homo sapiens) (P18825 whole entry, looked up): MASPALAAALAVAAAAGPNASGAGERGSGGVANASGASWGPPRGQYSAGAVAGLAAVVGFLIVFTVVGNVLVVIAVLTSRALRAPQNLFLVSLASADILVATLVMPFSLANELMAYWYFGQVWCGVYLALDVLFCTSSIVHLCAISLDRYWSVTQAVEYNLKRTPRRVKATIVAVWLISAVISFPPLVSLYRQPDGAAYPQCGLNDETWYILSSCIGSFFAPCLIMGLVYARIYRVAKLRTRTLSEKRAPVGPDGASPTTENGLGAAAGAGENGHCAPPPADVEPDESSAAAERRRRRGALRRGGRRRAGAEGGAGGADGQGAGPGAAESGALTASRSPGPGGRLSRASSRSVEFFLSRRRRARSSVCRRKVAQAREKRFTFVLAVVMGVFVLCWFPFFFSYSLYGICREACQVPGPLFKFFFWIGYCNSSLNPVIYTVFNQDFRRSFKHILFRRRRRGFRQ
Test [7] in a line: blockers of RIG-like receptor reporter activation – cell-based, Sendai virus stimulus, luciferase, 10K MLSCN set, TLR/RLR signaling modifier project, primary screen (AID 602276).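 Note: firefly luciferase from ISG56 promoter only with Renilla not read in this screen; 0% = Sendai virus plus DMSO and 100% = medium plus DMSO without virus.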 Conditions: HEK293 RL24 IRF3 luciferase reporter, at 10 µM, stronger effect = higher value.
Test [8] is described as follows: TLR3 IRF3 reporter activation blockers – cell-based, poly I:C stimulus, luciferase, 10K MLSCN set, primary screen (AID 602277;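 active = inhibition of the reporter signal at or above 50%; inactive = inhibition below 50%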). Conditions: HEK293-TLR3 RL24 IRF3 luciferase reporter, at 10 µM, stronger effect = higher value. (In general: Reporter assays use an easily measured gene product as a stand-in for the process of interest.)

Activity calls are given as the source filed them.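 Rule for the calls, unless noted: active = inhibition at or above 50% at 10 µM; inactive = inhibition below 50%.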

By inhibition is commonly meant the change of the read-out against control, counted positive when it falls.

In turn, `COC(=O)CC1(Cc2ccccc2)C(=O)NC(=O)NC1=O` had a cell count in test [1] of 641. In addition, the inhibition in test [1] is -6.3% (inactive); in test [3], -73.6% (inactive); in test [7], 17.2% (inactive); in test [8], 21.5% (inactive). Moreover, in test [2], the inhibition of aggregation is 12.4% (inactive). Besides, the nuclei count came out at 78% in test [2] and 140% in test [3]. In addition, the fluorescence slope in test [4] was -0.579 (inactive). Moreover, the NADPH fluorescence slope in test [5] was -2.7e-05 (inactive). Besides, the slope in test [6] was 0.00355 (inactive).

In the case of `COC(=O)C1C2c3ccccc3OC1(C)N=c1s/c(=C/c3cnn(C)c3C)c(=O)n12` (centres undefined), the cell count in test [1] worked out at 469. Besides, the inhibition in test [1] is 10.9% (inactive); in test [3] it was -82.7% (inactive); in test [7], 15.6% (inactive); in test [8], 23.4% (inactive). In addition, the inhibition of aggregation in test [2] is 0.9% (inactive). The nuclei count in test [2] was found to be 115%; in test [3] it was 112%. Besides, in test [4], the fluorescence slope is -0.332 (inactive). Also, the NADPH fluorescence slope in test [5] is -4.9e-05 (inactive). Besides, the slope in test [6] was 0.00428 (inactive).

In test [1], `C=CCn1c(O)c(C(C)=Nc2ccc(N(CC)CC)cc2)c(=O)[nH]c1=O` came in with a cell count of 327. Also, the inhibition in test [1] is 2.5% (inactive); in test [3], -33.7% (inactive); in test [7], 21.7% (inactive); in test [8], 25.5% (inactive). Besides, in test [2], the inhibition of aggregation is -15.3% (inactive). Besides, the nuclei count was 102% in test [2] and 109% in test [3]. In test [4], the fluorescence slope was -0.492 (inactive). Further, the NADPH fluorescence slope in test [5] was 2.3e-05 (inactive). The slope in test [6] was 0.00389 (inactive).

In test [1], `CCCCn1c(O)c(C=NC2CCCCC2N)c(=O)[nH]c1=O` (centres undefined) returned a cell count of 747. Besides, the inhibition is -6% (inactive) in test [1], -67.3% (inactive) in test [3], 8.89% (inactive) in test [7] and 26.1% (inactive) in test [8]. The inhibition of aggregation in test [2] was 4.3% (inactive). The nuclei count in test [2] is 113%; in test [3], 119%. For the same compound, in test [4], the fluorescence slope was -0.61 (inactive). In test [5], the NADPH fluorescence slope is -4e-05 (inactive). The slope in test [6] is 0.00682 (inactive).

As to `Cc1ccc(-c2nc(CS(=O)CC(=O)N3CCC4(CC3)OCCO4)c(C)o2)cc1` (centres undefined), the cell count in test [1] is 704. Besides, the inhibition was -30.6% (inactive) in test [1], -4.2% (inactive) in test [3], 16.5% (inactive) in test [7] and 19.1% (inactive) in test [8]. Further, the inhibition of aggregation in test [2] was -2.4% (inactive). For the same compound, the nuclei count in test [2] amounted to 99.4%; in test [3], 101%. Moreover, in test [4], the fluorescence slope was -0.62 (inactive). In addition, the NADPH fluorescence slope in test [5] is -2.5e-05 (inactive). Further, the slope in test [6] is 0.00606 (inactive).

The compound `COc1ccc(C2SCC(=O)Nc3c2c(=O)[nH]n3C2CCCCCC2)cc1OC` (centres undefined) came in with a cell count in test [1] of 316. In addition, the inhibition in test [1] is 21% (inactive); in test [3], -11.5% (inactive); in test [7] it was 13.9% (inactive); in test [8], 23.3% (inactive). Further, the inhibition of aggregation in test [2] is -0.4% (inactive). Moreover, the figures for the nuclei count in test [2] and in test [3] were 97.9% and 109%, respectively. Besides, the fluorescence slope in test [4] is -0.614 (inactive). For the same compound, the NADPH fluorescence slope in test [5] was -4.2e-05 (inactive). Moreover, the slope in test [6] was 0.00412 (inactive).

In test [1], `CC1(C)Cc2c(sc3c2C(=O)NC(c2cccnc2)N3)CO1` (centres undefined) displayed a cell count of 328. In addition, the inhibition in test [1] was 6.5% (inactive); in test [3], 4.5% (inactive); in test [7], 3.52% (inactive); in test [8], 5.63% (inactive). For the same compound, in test [2], the inhibition of aggregation was 6% (inactive). The nuclei count in test [2] came out at 98.3%; in test [3], 106%. For the same compound, the fluorescence slope in test [4] is -0.584 (inactive). Besides, the NADPH fluorescence slope in test [5] is -3.1e-05 (inactive). In addition, the slope in test [6] was 0.00356 (inactive).

With `O=c1[nH]c(=O)n(CCc2ccc(F)cc2)c(O)c1C=NCCCn1ccnc1`, the cell count in test [1] amounted to 544. In addition, the inhibition in test [1] is 2.2% (inactive); in test [3] it was 2.2% (inactive); in test [7] it was 13.3% (inactive); in test [8], 24% (inactive). The inhibition of aggregation in test [2] is -7.2% (inactive). Further, the nuclei count in test [2] amounted to 110%; in test [3], 102%. Besides, the fluorescence slope in test [4] is -0.589 (inactive). In test [5], the NADPH fluorescence slope is -3.2e-05 (inactive). Also, the slope in test [6] is 0.00323 (inactive).

The compound `Cc1nn(-c2ccccc2)c2c1CC1(C(=O)N(C)C(=O)N(C)C1=O)C1CCCCN21` (centres undefined) yielded a cell count in test [1] of 438. In addition, the inhibition in test [1] is -14.2% (inactive); in test [3], -8.8% (inactive); in test [7] it was -9.7% (inactive); in test [8], 28.2% (inactive). Besides, the inhibition of aggregation in test [2] is 26.9% (inactive). The nuclei count in test [2] was 65.3%; in test [3], 101%. Moreover, in test [4], the fluorescence slope is -0.509 (inactive). Also, in test [5], the NADPH fluorescence slope was -2.5e-05 (inactive). Besides, the slope in test [6] is 0.00545 (inactive).

In the case of `Cc1cc(OCC(=O)O)c2c3c(c(=O)oc2c1)CCCC3`, in test [1], the cell count is 361. For the same compound, the inhibition is 5.7% (inactive) in test [1], -74% (inactive) in test [3], -0.949% (inactive) in test [7] and -5.67% (inactive) in test [8]. For the same compound, the inhibition of aggregation in test [2] was -15% (inactive). Also, the nuclei count in test [2] stood at 92.2%; in test [3] it was 87.1%. In addition, the fluorescence slope in test [4] is -0.117 (active). Besides, the NADPH fluorescence slope in test [5] was -1.4e-05 (inactive). In addition, the slope in test [6] is 0.00624 (inactive).

Compound `CCCCOc1ccc(CN2CCN(CCO)CC2)cc1` yielded a cell count in test [1] of 644. Further, the inhibition in test [1] was 2.9% (inactive); in test [3], -3.3% (inactive); in test [7], 5.26% (inactive); in test [8] it was 10.1% (inactive). In test [2], the inhibition of aggregation is -4.6% (inactive). For the same compound, the nuclei count is 115% in test [2] and 96.5% in test [3]. Moreover, the fluorescence slope in test [4] was -0.43 (inactive). Moreover, in test [5], the NADPH fluorescence slope was -0.00013 (inactive). Further, in test [6], the slope is 0.00523 (inactive).

`O=C(CN1C2CCC1CC(O)(c1cccnc1)C2)Nc1ccc2c(c1)OCO2` (centres undefined) came in with a cell count in test [1] of 414. Moreover, the inhibition in test [1] was 7.5% (inactive); in test [3], -176% (inactive); in test [7] it was 15% (inactive); in test [8], 22.4% (inactive). Moreover, in test [2], the inhibition of aggregation was -3.4% (inactive). For the same compound, the values for the nuclei count in test [2] and in test [3] were 104% and 115%, respectively. In addition, in test [4], the fluorescence slope was -0.591 (inactive). The NADPH fluorescence slope in test [5] is 5.6e-07 (inactive). For the same compound, in test [6], the slope is 0.00303 (inactive).

Consider `Cc1ccc(C)c(NC(=O)CSc2nnc([C@@H](N)Cc3c[nH]c4ccccc34)o2)c1`, for which, in test [1], the cell count was 282. Moreover, the inhibition in test [1] is 9.5% (inactive); in test [3], -8.3% (inactive); in test [7], 9.6% (inactive); in test [8], 24.2% (inactive). In addition, the inhibition of aggregation in test [2] is -6.6% (inactive). Moreover, the nuclei count came out at 103% in test [2] and 92.8% in test [3]. In addition, in test [4], the fluorescence slope was -0.428 (inactive). The NADPH fluorescence slope in test [5] is -1.2e-05 (inactive). In test [6], the slope is 0.00513 (inactive).

In test [1], `CCNc1ccc(P(=S)(N(C)C)N(C)C)cc1` returned a cell count of 441. Further, the inhibition was 16.7% (inactive) in test [1], -422% (inactive) in test [3], 10.5% (inactive) in test [7] and 26.1% (inactive) in test [8]. Besides, the inhibition of aggregation in test [2] is -8.4% (inactive). The nuclei count in test [2] is 115%; in test [3], 153%. In addition, the fluorescence slope in test [4] was -0.622 (inactive). In test [5], the NADPH fluorescence slope was -1.6e-05 (inactive). Besides, the slope in test [6] was 0.00749 (inactive).
